Compound activity from PubChem BioAssay.
12-LOX inh – ALOX12 (human) lipoxygenase inhibition; hit rate 1.1% among 580,000; purified 12hLO, xylenol orange hydroperoxide absorbance; P18054; Potency, µM (series often up to 108 µM), for inactives: at the top dose activity change, negative = inhibition, most hits filed as inhibitors; AID 1671190; note: potency is the fitted concentration of half-maximal effect
Target sequence (P18054 whole entry, looked up): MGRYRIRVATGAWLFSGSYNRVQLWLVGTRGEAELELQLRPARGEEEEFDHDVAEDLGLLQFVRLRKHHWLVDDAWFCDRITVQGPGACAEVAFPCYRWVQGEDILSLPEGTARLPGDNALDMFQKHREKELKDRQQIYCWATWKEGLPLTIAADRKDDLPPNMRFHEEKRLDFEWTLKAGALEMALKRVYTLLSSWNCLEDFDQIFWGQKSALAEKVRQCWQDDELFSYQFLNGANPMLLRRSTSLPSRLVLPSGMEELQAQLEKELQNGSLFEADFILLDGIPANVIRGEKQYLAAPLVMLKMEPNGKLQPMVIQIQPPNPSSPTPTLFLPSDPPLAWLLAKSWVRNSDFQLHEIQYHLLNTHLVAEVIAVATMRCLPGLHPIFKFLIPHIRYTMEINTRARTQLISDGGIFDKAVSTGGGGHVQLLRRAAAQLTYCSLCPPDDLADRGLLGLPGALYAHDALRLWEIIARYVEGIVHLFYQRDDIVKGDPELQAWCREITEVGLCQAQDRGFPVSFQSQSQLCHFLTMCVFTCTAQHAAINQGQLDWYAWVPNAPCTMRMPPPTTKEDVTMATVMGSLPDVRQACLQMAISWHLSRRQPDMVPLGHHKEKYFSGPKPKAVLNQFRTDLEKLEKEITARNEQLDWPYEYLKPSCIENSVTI
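Purified human 12hLO (150 nM final) in 25 mM Hepes, 0.01% Triton X-100, pH 7.0 was preincubated 15 min at room temperature with compound. Then 40 uM arachidonic acid was added, 30 min. Hydroperoxide was read by Fe-XO absorbance ratio 573/405 nm.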
HT1080NT lethal – kills 2HG-producing HT-1080-NT fibrosarcoma cells; HT-1080-NT fibrosarcoma viability, CellTiter-Glo ATP luminescence, 48 h; Potency, µM (series often up to 46.1 µM), for the others: top-dose activity, negative = less viability, most hits filed as cytotoxic; hit rate 1.6% among 360,000;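 note: NT is the 2HG producing partner of a matched IDH1 knockdown line; potency is the fitted concentration of half-maximal effect; 0% = DMSO-treated cells and -100% = media-only wells without cells; nearly all actives have a fitted effect of over 55% in size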
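HT-1080-NT; 750 cells/well; 5% FBS RPMI; 48 h compound, 37 degrees C; CellTiter-Glo luminescence; curve fitting and curve-class assignment.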
DT40 TDP1 no CPT – qHTS for Inhibitors of human tyrosyl-DNA phosphodiesterase 1 (TDP1): qHTS in cells in absence of CPT; hit rate 15% among 420,000; Potency, µM (top dose mostly 46.2 µM), without a hit: top-dose activity change, negative = growth inhibition, actives largely listed as inhibitors; DT40 Tdp1-/- hTDP1 cells, no CPT, ATP luminescence, 48 h; note: potency is the fitted concentration of half-maximal effect; nearly all actives have a fitted effect of over 55% in size
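Chicken DT40 Tdp1-/- cells complemented with human TDP1, screened without camptothecin (DMSO vehicle only), 400 cells/well. Compounds pin-transferred, cells incubated at 37 °C for at least 48 hr. Growth read as ATP-dependent luminescence (CellTiter-Glo, 30 min at RT).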
IL-1B inflam inh – blocks inflammasome-driven IL-1 beta release; hit rate 4.7% among 360,000; activity change, % at 57.5 µM; THP-1 LPS/ATP IL-1B secretion, AlphaLISA, 16 h; stronger effect = lower value; AID 743279; in the data active = activity change below about -50%; inconclusive = mostly about -30% to -49%
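Secreted IL-1B measured by AlphaLISA bead assay after 16 h compound exposure of THP-1 cells; compounds (final up to 57.5 uM) added 1 h before LPS (250 ng/mL) and ATP (1.25 mM) stimulation; lower signal means less secretion.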
HT1080 IDH1KD tx – toxicity to HT-1080 IDH1 knockdown cells (counter line). HT-1080 IDH1 knockdown viability, ATP luminescence, 48 h. hit rate 2% among 360,000. Potency, µM (top dose mostly 46.1 µM), for the others: at the top dose activity, negative = toxicity, hits mostly cytotoxic;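 note: potency is the fitted concentration of half-maximal effect; 0% = DMSO wells and -100% = cell-free medium wells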
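After a 2 h attachment period, IDH1KD HT-1080 cells took pin-transferred compound for 48 h at 37 °C; ATP-based luminescence after 10 min room-temperature reagent incubation reported viability.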
TDP1 cell CPT – growth inhibition of DT40 Tdp1-/-;hTDP1 cells with camptothecin (screen for TDP1 inhibitors). chicken DT40 Tdp1-/-;hTDP1 cells + 20 nM CPT, ATP luminescence, 48 h. Potency, µM (titrated, usually from 46.2 µM), inactives show at the top dose activity change, negative = growth inhibition, usual class: inhibitors. AID 686979. hit rate 12% among 420,000; note: potency is the fitted concentration of half-maximal effect; nearly all actives have a fitted effect of over 55% in size
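Chicken DT40 Tdp1-/- cells stably complemented with human TDP1 were seeded at 400 cells/well in medium containing 20 nM camptothecin, exposed to pin-transferred compounds, and grown at 37 °C for at least 48 hr. Viability was read as ATP luminescence.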
Starred values were filed as active, the others as inactive; ? = inconclusive; nt = not tested or not shown; [ ] = another dose, or the depositor's remark. The full list was thinned out, with hits kept by preference. Unless noted, calls come from the whole dose curve; as a rule, active = well fitted curve in the direction sought with a large enough effect; inconclusive = small, poorly fitted or top-dose-only effect, or another doubt; inactive = no such curve, though single readings can be large; an effect the other way counts as inactive or inconclusive. Unless noted, % is set by controls: 0 for no effect and ±100 for the full control effect.

SMILES	12-LOX inh	HT1080NT lethal	DT40 TDP1 no CPT	IL-1B inflam inh	HT1080 IDH1KD tx	TDP1 cell CPT
COc1ccc(C(=O)Nc2nnc(-c3ccccc3)o2)cc1OC	11.8%	-23.2%	23.1µM*	-11.3	-4.0%[9.24 µM]	?
CCOCc1c(C(=O)OCC(=O)Nc2ccc(C)c(S(=O)(=O)N(C)C)c2)oc2ccccc12	-3.3%	-0.8%	20.6µM*	3.1	0.5%	?
Cc1ccc(NC(=O)CCc2ncc(-c3ccc(F)cc3F)o2)c(C)c1	3.8%	nt	nt	nt	nt	nt
Cc1cc(Nc2ccc(Cl)cc2)nc(NCc2ccccc2)n1	?	?	8.2µM*	?	?	7.31µM*
COc1ccc(NC(=O)C2(C)CCCCC(=O)N2)cc1 (stereo not drawn)	0.6%	nt	nt	nt	nt	nt
Oc1ccc(/C=N/n2cc(-c3ccccc3)[nH]c2=S)cc1	15.8µM*	4.5%	?	-6.1	-4.3%	?
COc1cc(OC)cc(C(=O)N2CCC(C(=O)NCCc3ccccc3)CC2)c1	8.6%	0.8%	7.31µM*	34.1	1.1%	7.31µM*
Cc1c(C(=O)N2CCCC2)oc2c1-c1nn(CC(=O)NCc3ccccc3Br)cc1CC2	0.0%	nt	20.6µM*	nt	nt	?
COc1ccc(S(=O)(=O)Nc2ccc3c(c2)n(C)c(=O)n3C)cc1OC	-2.4%	-29.6%	?	?	-8.7%	0.4%
COC(=O)c1c(NC(=O)CN(C)CC(=O)Nc2ccc(C)cc2)sc2c1CCC(C)C2 (stereo not drawn)	26.3%	6.0%	?	3.7	8.7%	?
COc1ccc(CNC(=O)Nc2nc(C(N)CCc3ccccc3)cs2)cc1 (stereo not drawn)	-2.8%	18.4µM*	?	-56.1*	?	?
CN(C(=O)Nc1ccc(Cl)cc1Cl)[C@H]1c2cc(Br)ccc2OC[C@H]1CO	-19.6%	?	-17.6%	-72.6*	?	?
CCC(CC)C(=O)N(C)c1c(C)nc2c(OCCOc3ccccc3)cccn12	8.2%	-5.3%	13µM*	0.0	6.8%	23.1µM*
Cc1ccc(OCc2ccccc2C(=O)O)cc1	-3.0%	nt	nt	nt	nt	nt
CC[C@]1(O)CC2CN(CCc3c([nH]c4ccccc34)[C@@](C(=O)OC)(c3cc4c(cc3OC)N(C)[C@H]3[C@@](O)(C(N)=O)[C@H](O)[C@]5(CC)C=CCN6CC[C@]43[C@@H]65)C2)C1 (stereo partly drawn)	nt	nt	0.335µM*	nt	nt	0.335µM*
COc1ccc(S(=O)(=O)c2cnc3ccccc3n2)cc1	-0.1%	?	?	-57.6*	?	?
Cc1nc2ccccc2nc1OCC(=O)NCc1ccc2c(c1)OCO2	?	-5.9%	7.31µM*	2.7	?	14.6µM*
COc1ccc(-c2c(C#N)c(N)nc(Sc3ccc(Cl)cc3)c2C#N)cc1	?	-5.7%	-29.6%	nt	-2.7%	-12.3%
CC1CCc2c(sc(NC(=O)COc3ccccc3)c2C(=O)Nc2ccccc2Cl)C1 (stereo not drawn)	2.2%	nt	-19.4%	nt	nt	3.8%
CC(C)Cn1c(SCC(N)=O)nnc1-c1cccc(S(=O)(=O)N2CCOCC2)c1	375.3%	3.1%	-0.1%	-3.5	-2.3%	10.2%
COC(CN(C(=O)CCl)C(C(=O)NC1CCCCC1)c1ccc(Cl)cc1)OC (stereo not drawn)	-26.2%	-11.3%	3.26µM*	?	-18.6%	5.17µM*
O=C(c1cc[nH]c1C1CCCNC1)N(Cc1ccc(F)cc1)Cc1cccnc1 (stereo not drawn)	58.3%	nt	nt	nt	nt	nt
CC[C@@H](C)C(NC(=O)OC(C)(C)C)c1cn([C@@H](CCC(=O)OC(C)(C)C)C(=O)N2CCN(C(=O)OC(C)(C)C)CC2)nn1 (stereo partly drawn)	?	9.4%	14.6µM*	?	8.2%	?
O=C(c1cc(-c2ccncc2)nc2ccccc12)N1CCCC(C(F)(F)F)C1 (stereo not drawn)	-6.7%	-7.2%	18.4µM*	17.1	-0.5%	?
COc1ccc(Nc2oc(COc3ccccc3C)nc2C#N)cc1	43.0%	nt	nt	nt	nt	nt
SMILES	12-LOX inh	HT1080NT lethal	DT40 TDP1 no CPT	IL-1B inflam inh	HT1080 IDH1KD tx	TDP1 cell CPT
Cc1ccccc1CC(=O)c1ccc(O)c(C)c1O	?	?	?	-55.0*	?	-21.3%
COc1ccc(CN(C2CCCCC2C)S(=O)(=O)c2ccc(S(=O)(=O)N(C)C)cc2)cc1OC (stereo not drawn)	-20.9%	-3.7%	20.6µM*	48.9	-12.3%	16.4µM*
Cc1cc(C)c2c(=O)cc(C(=O)Nc3ccc(Cl)cc3)oc2c1	18.3%	nt	nt	nt	nt	nt
Clc1ccc(-c2cnc3n2C[C@H](CNCc2cccnc2)OC3)cc1	37.8%[176 µM]	nt	nt	nt	nt	nt
CCN1c2cc(C(=O)NCc3cccc(Br)c3)ccc2C(=O)N2CCCCC21 (stereo not drawn)	-4.0%	nt	nt	nt	nt	nt
CC(C)n1ncc2c(C(=O)N3CCN(c4ccc(F)cc4)CC3)cc(-c3ccccc3)nc21	?	-2.1%	?	-57.5*	-6.1%	?
CN1CC(=O)N(c2ccccc2)Cc2c(NC3CCC3)ncnc21	29.2%[176 µM]	nt	nt	nt	nt	nt
Cc1ccnc(SCC(=O)Nc2sc3c(c2C#N)CCCC3)n1	0.0%	-12.8%	2.91µM*	?	-19.4%	3.26µM*
Fc1ccc(-c2cnc([C@@H]3COCCN3Cc3c[nH]c4ccccc34)[nH]2)c(F)c1	-30.8%[176 µM]	nt	nt	nt	nt	nt
Cc1cccc(N2CCN(C(=O)c3ccc(CS(=O)c4cccc(Cl)c4)o3)CC2)c1C (stereo not drawn)	?	nt	0.92µM*	nt	nt	0.82µM*
O=C(CCc1nc2ccccc2c(=O)[nH]1)Nc1ccc(N2CCCCC2)cc1	0.0%	0.0%	-20.5%	-5.3	-1.0%	-1.5%
CCc1ccc(S(=O)(=O)N2c3ccc(C)cc3C3CN(C)CCC32)cc1 (stereo not drawn)	?	-3.1%	?	-51.5*	-2.0%	?
Brc1ccc(C2=Nc3cccc4cccc(c34)N2)o1	?	5.3%	8.2µM*	0.0	1.4%	6.51µM*
CCNc1nc(NC(C)(C)C)nc(N2CCCCC2)n1	-3.8%	-19.6%	20.6µM*	-81.4*	-16.1%	20.6µM*
Cc1ccc(NC(=O)C2(C)CCN2C2Cc3ccccc3C2)cc1 (stereo not drawn)	5.3%	?	?	35.1	-25.9%	?
COc1ccc2c(c1)CCc1c(C(=O)Nc3cc(C)n(Cc4ccc(Cl)cc4)n3)noc1-2	14.3%	17.0%	?	44.1	16.1%	?
CCN(CC)c1nc(C#N)cc(-c2ccc(OC)cc2)n1	-34.9%	?	10.3µM*	-9.0	?	8.2µM*
